Screens deposited in PubChem BioAssay by National Center for Advancing Translational Sciences (NCATS).
Shown are actives, neighbours in structure and some others; about 10% of the full set was active somewhere.
G9a inh: qHTS Assay for Inhibitors of Histone Lysine Methyltransferase G9a. G9a H3K9 monomethylation, AlphaScreen, 2 h. Potency, µM (titrated, usually from 102 µM), inactives show top-dose activity, negative = inhibition, usual class: inhibitors. 8.8% of 350,000 active; also: potency is read from the fitted curve at half-maximal effect; nearly all actives have a fitted effect of over 75% in size
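AlphaScreen read-out: biotin-H3K9 peptide (500 nM) methylation by 20 nM enzyme with 20 uM SAM, 2 h at room temperature after 15 min compound preincubation; anti-monomethyl H3K9 antibody plus donor/acceptor beads, 10 min dark.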
VDR inhibitor: Inhibitors of the vitamin D receptor (VDR): qHTS. Vitamin D3 receptor (Homo sapiens), P11473. Potency, µM, for the others: max response, negative = inhibition, usual class: inhibitors. VDR-SRC2-3 peptide fluorescence polarization, 2 h. 0.93% of 400,000 active; also: potency is read from the fitted curve at half-maximal effect
Target sequence (P11473 whole entry, looked up): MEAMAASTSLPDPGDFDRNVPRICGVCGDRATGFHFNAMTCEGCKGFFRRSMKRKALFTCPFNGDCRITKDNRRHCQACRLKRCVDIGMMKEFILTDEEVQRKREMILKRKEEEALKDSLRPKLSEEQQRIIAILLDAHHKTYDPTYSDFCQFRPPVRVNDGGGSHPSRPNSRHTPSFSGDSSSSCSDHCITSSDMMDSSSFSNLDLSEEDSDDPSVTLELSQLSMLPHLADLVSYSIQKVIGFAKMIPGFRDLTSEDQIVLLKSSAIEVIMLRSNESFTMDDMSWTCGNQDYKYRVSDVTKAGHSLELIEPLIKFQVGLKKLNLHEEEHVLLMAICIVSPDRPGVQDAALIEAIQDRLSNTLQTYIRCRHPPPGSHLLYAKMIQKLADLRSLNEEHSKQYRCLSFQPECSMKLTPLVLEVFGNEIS
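After 23 nl compound addition and a short centrifugation, plates sat for 2 hours at ambient temperature; polarization of fluorescence then indicated loss of VDR binding to peptide SRC2-3.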
CCT chaperon mod: High-Throughput Screening for Modulators of Cytosolic Chaperonin Activity; 0.3% of 360,000 active; activity change, % (no concentration beside the values), hits read low; AID 651819, 2012; purified chaperonin ATPase assay, HTRF ADP detection, 30 min; in the data active = activity change below about -30%
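First, chaperonin was dispensed at 40 nM or 20 nM final depending on batch activity. Next, compounds were pinned at 76 uM and ATP added at 10 uM. After 30 min at 37 °C, ADP detection reagents ran 30 min at ambient temperature.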
PLK1 PBD inh: qHTS for Inhibitors of PLK1-PDB (polo-like kinase 1 - polo-box domain): Primary Screen; Serine/threonine-protein kinase PLK1 (Homo sapiens), P53350; Plk1 PBD binding of FITC phosphopeptide, fluorescence polarization; AID 720504, 2013; 2.8% of 360,000 active; Potency, µM, for inactives: max response, negative = inhibition, usual class: inhibitors; also: potency is read from the fitted curve at half-maximal effect; series mostly up to about 57 µM; nearly all actives have a fitted effect of over 65% in size
Sfp PPTase inh: qHTS Assay for Inhibitors of Bacillus subtilis Sfp phosphopantetheinyl transferase (PPTase); Potency, µM, for inactives: largest response in the series, negative = inhibition, most hits filed as inhibitors; 3.5% of 310,000 active; 4'-phosphopantetheinyl transferase ffp (Bacillus subtilis), Q9F4F7; Biochemical Sfp PPTase activity, qHTS;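 also: the enzyme is Sfp with the accession as filed and its product quenches rhodamine fluorescence; potency is read from the fitted curve at half-maximal effect; 0% = enzyme reaction without inhibitor and -100% = no enzyme wells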
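Fluorescence-quenching assay with 15 nM Sfp, 5 uM rhodamine-CoA and 12.5 uM BHQ-2-labelled ybbR peptide in pH 7.6 Hepes/MgCl2 buffer. Enzyme was pre-incubated with compound for 15 min at room temperature. Rate was taken from the 30-min fluorescence change (525/598 nm).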
MmCpn inh: Inhibitors of TCP-1 ring complex (TRiC) of Methanococcus maripaludis (MmCpn): qHTS; Chaperonin Mm-Cpn (Methanococcus maripaludis); purified Mm-Cpn ATPase, ADP Transcreener TR-FRET; Potency, µM (top dose mostly 76.9 µM), for the others: at the top dose activity, negative = inhibition, hits mostly inhibitors; 0.031% of 330,000 active; also: potency is read from the fitted curve at half-maximal effect; nearly all actives have a fitted effect of over 80% in size
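ATPase read-out: TR-FRET ADP immunoassay (anti-ADP Eu cryptate vs ADP-d2), ex 320 nm, em 590/665 nm; signal drops as ADP forms. Enzyme 25 nM, ATP 10 uM, 30 min at 37°C after 10 min compound preincubation.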
The depositor's hits bear a star; ? = inconclusive; . = not tested or not shown; [ ] = remark or other dose. Unless noted, calls follow the shape of the dose curve; as a rule, active = well fitted curve in the direction sought with a large enough effect; inconclusive = small, poorly fitted or top-dose-only effect, or another doubt; inactive = no such curve, though single readings can be large; an effect the other way counts as inactive or inconclusive. Unless noted, % is scaled to controls: 0 for no effect and ±100 for the full control effect.

SMILES	G9a inh	VDR inhibitor	CCT chaperon mod	PLK1 PBD inh	Sfp PPTase inh	MmCpn inh
COc1cccc(C(=O)COC(=O)C(C)N2C(=O)c3ccccc3C2=O)c1 (configuration not stated)	-1.4%[59 µM]	2.8%	-0.7	-2.8%	1.8%	-0.3%
Cc1ccccc1CNC1CCCCC1	-9.7%[59 µM]	3.7%	-2.0	?	6.0%	0.2%
COc1ccc2c(c1)c1c(c(=O)n(Cc3ccccc3)c(=O)n1CC(=O)Nc1ccc(C)cc1C)n2C	5.9%[59 µM]	1.7%	.	.	.	.
N#Cc1ccc(NC(=O)COCc2cc(-c3ccco3)on2)cc1	-21.4%[59 µM]	1.7%	.	.	.	.
CCCCC/C=C\C[C@@H]1O[C@H]1C(O)/C=C\C/C=C\CCCC(=O)O (some centres not stated)	.	-1.3%	.	.	23.3%	.
COCC(=O)Nc1ccc(S(=O)(=O)NCC2CCCO2)cc1 (configuration not stated)	25.3%	-2.5%	-5.8	-3.6%	11.4%	3.6%
Cc1cc(Cl)ccc1-n1c(-c2cccnc2)n[nH]c1=S	10µM*	1.6%	0.2	-11.9%	17.8µM*	0.2%
N#Cc1cc([N+](=O)[O-])c2sc(C(N)=O)[n+]([O-])c2c1	28.2µM*	5.3%	.	.	.	.
CCOC(C)=O	16.9%[59 µM]	2.1%	.	.	12.9%	.
CCOC(=O)C(NC(C)=O)(Nc1ccc(S(=O)(=O)Nc2cc(C)on2)cc1)C(F)(F)F (configuration not stated)	-19.4%[59 µM]	20.3%	-0.6	-9.1%	15.6%	0.5%
O=C1CSC(=S)N1c1ccc(F)cc1	?	.	.	.	-15.8%	-1.4%
Clc1cccc(CSc2ccc(-c3ccco3)nn2)c1	15.8µM*	?	-4.8	-12.1%	35.5µM*	1.3%
CC(=O)c1sc2c(c1C)c(=O)n(-c1ccc(Cl)cc1)c(=O)n2Cc1cc(=O)n2cc(Cl)ccc2n1	-5.3%[59 µM]	-2.3%	.	.	.	.
O=C(O)c1cc(S(=O)(=O)Nc2ccccc2C(=O)O)ccc1O	.	-16.2%	-2.8	?	-6.8%	-0.8%
Cc1ccc(-n2c(N)c(C(=O)N3CCCCC3)sc2=S)cc1	8.91µM*	?	-1.2	23.8µM*	44.7µM*	-1.7%
O=C(CCNC(=O)c1ccccc1Cl)Nc1nc2ccc(F)cc2s1	-0.7%[12.7 µM]	4.9%	0.8	0.1%	.	0.5%
O=C(O)c1cc2c(cc1NC(=O)c1ccccc1C(F)(F)F)OCCCO2	1.0%	-8.7%	-4.4	-11.1%	10.9%	0.5%
COc1ccccc1CN1CCNC(=O)C1CC(=O)NCCCN1CCCC1=O (configuration not stated)	70.8µM*	-10.2%	-0.4	-20.4%	-6.4%	0.8%
COc1ccc(CCC(=O)Nc2c(-c3ccc(N(C)C)cc3)[nH][nH]c2=O)cc1	.	.	1.8	21.2µM*	.	.
CCc1cc(C(=O)NNC(=S)Nc2cccc(C)c2)cs1	10µM*	-1.1%	-0.8	-24.2%	8.6%	-2.4%
Cc1ccc(NC(=O)CCl)c(C)c1	?	-8.2%	-7.8	-7.7%	18.2%	-1.8%
COc1ncc2nc(-c3ccc(F)cc3)c(=O)n(C[C@H]3CCCO3)c2n1	-4.5%[12.7 µM]	-12.0%	.	.	7.9%	.
FC(F)Oc1ccc(NC(=S)Nn2cnnc2)cc1	6.31µM*	?	-1.1	6.7µM*	22.4µM*	-0.8%
N=c1ccn2c(n1)OCC1C2O[C@@H](O)[C@H]1O (some centres not stated)	.	-5.0%	.	.	-10.7%	.
Cc1nnc(NC(=O)C2CCCO2)s1 (configuration not stated)	8.91µM*	5.4%	-1.9	?	-6.3%	-0.7%
CCCOc1ccc(C2c3c(oc4ccccc4c3=O)C(=O)N2CCN(CC)CC)cc1OC (configuration not stated)	50.1µM*	5.2%	-1.3	-14.2%	5.1%	-1.2%
